We go through 28 molecules from PubChem BioAssay (NCATS).

Assay [1] addresses DNA dC->dU-editing enzyme APOBEC-3G (Homo sapiens) (UniProt Q9HC16). Briefly: qHTS for inhibitors of Vif-A3G interactions: Validation (AID 588379). Note: 0% is about no effect. As to conditions: Vif-A3G protein interaction assay; series mostly up to 46.1 µM. An outline of the steps: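 Yellow fluorescence (Ex 488, Em 500-530) of Vif-coexpressing HeLa A3G-eYFP cells, scanned by Acumen cytometer, reports blocked A3G degradation. Cells plated at 700/well overnight at 37 deg C before compound addition, then a further overnight compound incubation at 37 deg C.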
(In general: Quantitative high-throughput screening tests each substance at several concentrations.)

In assay [2] the target is phosphoglycerate mutase (Leishmania major) (UniProt Q4Q090). Briefly: qHTS Validation Assay to Find Inhibitors of Phosphoglycerate Mutase (AID 504548).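 Note: end-point luminescence from Kinase-GloPlus after the PGAM reaction; % is set by controls: 0 for no effect and ±100 for the full control effect.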 As to conditions: biochemical enzyme activity; series mostly up to 57.5 µM. An outline of the steps: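 Inhibition of L. major PGAM was assessed by Kinase-GloPlus luminescence following a 45-minute room-temperature reaction with enzyme at 1.25nM final.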

The nature of assay [3]: qHTS for Inhibitors of ATXN expression: Validation of Cytotoxic Assay (AID 588349). Note: % is set by controls: 0 for no effect and ±100 for the full control effect. As to conditions: cytotoxicity counter-screen for ATXN expression inhibitors, cell viability; series mostly up to 57.1 µM. An outline of the steps:
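Cytotoxicity counter-screen: HEK293 cells exposed to compound titrations, 72 hr, 37 degrees C. Read-out is intracellular ATP (CellTiter Glo luminescence) as a viability measure.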

A short description of assay [4]: qHTS for Inhibitors of ATXN expression: Validation (AID 588378). Note: % is set by controls: 0 for no effect and ±100 for the full control effect; nearly all actives have a fitted effect of over 75% in size. As to conditions: cell-based ATXN2 expression reporter assay, luminescence; series mostly up to 57.1 µM. An outline of the steps:
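HEK293 cells carrying ATXN2-firefly luciferase reporter, treated with compound 24 h at 37 °C. Viability read first by CellTiter-Fluor (405/525 nm), then reporter expression by Bright-Glo luminescence; controls were a known ATXN2 expression inhibitor and a luciferase inhibitor.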

The target of assay [5] is Ubiquitin carboxyl-terminal hydrolase 1 (Homo sapiens) (UniProt O94782). Briefly: Inhibitors of USP1/UAF1: Pilot qHTS (AID 504865).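 Note: rhodamine fluorescence freed from ubiquitin-rhodamine substrate followed over time; top concentration of the series differs between compounds; % is set by controls: 0 for no effect and ±100 for the full control effect; nearly all actives have a fitted effect of over 35% in size.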 As to conditions: purified USP1/UAF1, Ub-rhodamine cleavage fluorescence; series mostly up to 114 µM. The method in brief:
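USP1/UAF1 complex at 1 nM preincubated 15 min at room temperature with compound, then Ub-Rho substrate added at 150 nM final. Fluorescence (480/540 nm) read kinetically in 50 mM HEPES pH 7.8, 0.5 mM EDTA, 1 mM TCEP, 0.1 mg/ml BSA, 0.01% Tween-20.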

In assay [6] the target is Estrogen receptor (Homo sapiens) (UniProt P03372). Briefly: qHTS assay for small molecule antagonists of estrogen receptor alpha signaling (AID 588513; active = well fitted curve in the direction sought with a large enough effect in the signal ratio, with a control signal flat, not every such curve was filed as active; the % refers to the signal ratio; note: potency is the fitted concentration of half-maximal effect). As to conditions: ER-alpha-UAS-bla HEK293, beta-lactamase ratio, antagonist mode; series mostly up to 76.9 µM. The method in brief:
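ER-alpha-UAS-bla GripTite HEK 293 cells in 2% charcoal/dextran-treated FBS medium; compounds titrated (1:2, duplicate), then stimulated with 0.5 nM 17-beta-estradiol for 18 h at 37C. CCF4 beta-lactamase fluorescence; Hill-fit IC50 and efficacy.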

Assay [7] has the same target. Briefly: qHTS assay for small molecule agonists of estrogen receptor alpha signaling (AID 588514; calls by dose curve;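 note: 0% = vehicle only and 100% = reference agonist; nearly all actives have a fitted effect of over 70% in size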). As to conditions: ER-alpha-UAS-bla HEK293, beta-lactamase ratio, 18 h, percent of full estradiol response, vehicle zero; series mostly up to 76.8 µM. The method in brief:
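Read-out: CCF4 fluorescence from a beta-lactamase reporter in ER-alpha-UAS-bla HEK 293 cells after 18 hrs of compound exposure at 37 C. Normalized to 20 nM 17-beta-estradiol (100%) and DMSO (0%).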

The target in assay [8] is Glucocorticoid receptor (Homo sapiens) (UniProt P04150). Briefly: qHTS assay for small molecule agonists of glucocorticoid receptor signaling (AID 588532; active = well fitted curve in the direction sought with a large enough effect in the signal ratio, with a control signal flat; the % refers to the signal ratio;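 note: 100% = dexamethasone at 0.1 µM and 0% = DMSO only wells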). As to conditions: HeLa MMTV-bla, beta-lactamase ratio, agonist, 18 h; stronger effect = higher value; percent of dexamethasone control, DMSO zero. An outline of the steps:
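Titration series, up to 92 uM, applied to GRE-bla HeLa cells for 18 h at 37 C. Detection by CCF4 FRET substrate after 2 h at RT.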

The target of assay [9] is Androgen receptor (Homo sapiens) (UniProt P10275). As to the kind of experiment: qHTS assay for small molecule agonists of androgen receptor signaling (AID 588515; active = well fitted curve in the direction sought with a large enough effect in the signal ratio, with a control signal flat; the % refers to the signal ratio; note: % is set by controls: 0 for no effect and ±100 for the full control effect). Conditions: AR-UAS-bla HEK293, beta-lactamase ratio, agonist 16 h; activation: stronger effect = higher value. The method in brief: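 Stimulation of an AR-responsive β-lactamase reporter in GripTite HEK293 cells was measured after 16 h compound exposure at 37 °C, via CCF4 fluorescence after 2 h RT. EC50 from Hill fits, normalized to R1881 at 30 nM.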

The target is the same in assay [10]. Briefly: qHTS assay for small molecule antagonists of androgen receptor signaling (AID 588516; active = well fitted curve in the direction sought with a large enough effect in the signal ratio, with a control signal flat, not every such curve was filed as active; the % refers to the signal ratio; note: % is set by controls: 0 for no effect and ±100 for the full control effect). As to conditions: AR-UAS-bla HEK293, beta-lactamase ratio, antagonist mode, 16 h; series mostly up to 76.8 µM. The source says: NIH Chemical Genomics Center [NCGC] U.S. Environmental Protection Agency [EPA] National Institutes of Environmental Health Sciences [NIEHS] National Toxicology Program [NTP] NCGC Assay Overview Androgen receptor (AR), located at chromosome Xq11-12, is an important member of nuclear hormone receptors. AR signaling plays a critical role in AR-dependent prostate cancer and other androgen related diseases. Considerable attention has been given in the past decades to the possibility of some of environmental chemicals which may contribute the endocrine disruption. Therefore, it is important to understand the effect of environmental chemicals in AR signaling pathway.
NCGC Assay Protocol Summary Using a beta-lactamase reporter-gene under control of the AR response element, a cell-based assay [GeneBLAzer AR-UAS-bla-GripTite assay developed by Invitrogen] was used to measure AR ligands signaling. AR-UAS-bla-GripTite HEK 293 cells were used with assay medium containing 10% dialyzed FBS, 0.1 mM NEAA and 1 mM sodium pyruvate. The assay was performed in clear bottom black Greiner 1536-well plates. Library compounds were measured for their ability to inhibit the reporter gene activity. Compounds were screened in a titration series in 1536-well format. The fluorescence intensity (405 nm excitation, 460/530 nm emission) was measured using an EnVision plate reader. Data was normalized relative to R1881 (10nM, 100%), and DMSO only wells (basal, 0%). Concentration-response titration points for each compound were fitted to the Hill equation yielding concentrations of half-maximal inhibition (IC50) and maximal response (efficacy) values. qHTS protocol for AR beta-lactamase assay in antagonist mode [Step] [Parameter] [Value] [Description] 1. Reagent; 5 uL; 2000 cells/well 2. Incubation; 37 C for 5 hrs 3. Compounds; 23 nL; 0.59 nM to 92 uM 4. Controls (Cyp Ac, AR antagonist); 23 nL, dose response, 1:3 dilutions with duplicates 5. Agonist (Stimulator); 1uL; R1881 at 10nM (final) concentration 6. Incubation; 37 C for 16 hrs 7. Detection reagent; 1 uL of CCF4-dye 8. […] Detection; Fluorescence; Envision plate reader

Several values for one entry are separate records, joined by “and”; a condition that tells them apart may be missing. Equal values may be shown once. Values without a mark were called inactive. Results filed as inconclusive are left out. Activity calls are given as the source filed them. Unless noted, calls come from the whole dose curve; as a rule, active = well fitted curve in the direction sought with a large enough effect; inconclusive = small, poorly fitted or top-dose-only effect, or another doubt; inactive = no such curve, though single readings can be large; an effect the other way counts as inactive or inconclusive.

Sequence of DNA dC->dU-editing enzyme APOBEC-3G (Homo sapiens) (Q9HC16 whole entry, looked up): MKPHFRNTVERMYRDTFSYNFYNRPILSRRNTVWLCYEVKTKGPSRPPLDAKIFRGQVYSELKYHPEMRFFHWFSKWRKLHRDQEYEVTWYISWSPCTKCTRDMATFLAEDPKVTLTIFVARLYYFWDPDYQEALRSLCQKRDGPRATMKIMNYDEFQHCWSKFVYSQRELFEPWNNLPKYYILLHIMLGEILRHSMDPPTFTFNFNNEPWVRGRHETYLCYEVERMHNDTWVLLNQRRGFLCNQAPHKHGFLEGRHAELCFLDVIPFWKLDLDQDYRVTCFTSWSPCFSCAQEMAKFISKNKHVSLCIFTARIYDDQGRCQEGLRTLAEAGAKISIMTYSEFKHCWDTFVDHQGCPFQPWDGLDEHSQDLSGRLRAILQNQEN
Sequence of phosphoglycerate mutase (Leishmania major) (Q4Q090 1-553): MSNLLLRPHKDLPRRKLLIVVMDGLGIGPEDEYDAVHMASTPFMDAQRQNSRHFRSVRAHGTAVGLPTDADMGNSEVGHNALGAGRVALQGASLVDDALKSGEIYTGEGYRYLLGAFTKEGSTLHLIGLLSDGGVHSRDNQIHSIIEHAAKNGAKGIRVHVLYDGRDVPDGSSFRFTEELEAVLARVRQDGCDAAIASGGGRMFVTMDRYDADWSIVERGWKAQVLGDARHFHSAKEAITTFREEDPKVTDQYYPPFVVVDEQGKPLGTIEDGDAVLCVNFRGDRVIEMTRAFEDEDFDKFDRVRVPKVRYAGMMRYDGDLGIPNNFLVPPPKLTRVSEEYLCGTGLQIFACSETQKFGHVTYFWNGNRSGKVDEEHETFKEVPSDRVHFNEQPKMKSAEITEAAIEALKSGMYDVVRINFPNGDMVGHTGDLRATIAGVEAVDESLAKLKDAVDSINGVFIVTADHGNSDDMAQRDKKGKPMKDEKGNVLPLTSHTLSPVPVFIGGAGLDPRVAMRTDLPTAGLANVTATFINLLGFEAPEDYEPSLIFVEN
Sequence of Glucocorticoid receptor (Homo sapiens) (P04150 whole entry, looked up): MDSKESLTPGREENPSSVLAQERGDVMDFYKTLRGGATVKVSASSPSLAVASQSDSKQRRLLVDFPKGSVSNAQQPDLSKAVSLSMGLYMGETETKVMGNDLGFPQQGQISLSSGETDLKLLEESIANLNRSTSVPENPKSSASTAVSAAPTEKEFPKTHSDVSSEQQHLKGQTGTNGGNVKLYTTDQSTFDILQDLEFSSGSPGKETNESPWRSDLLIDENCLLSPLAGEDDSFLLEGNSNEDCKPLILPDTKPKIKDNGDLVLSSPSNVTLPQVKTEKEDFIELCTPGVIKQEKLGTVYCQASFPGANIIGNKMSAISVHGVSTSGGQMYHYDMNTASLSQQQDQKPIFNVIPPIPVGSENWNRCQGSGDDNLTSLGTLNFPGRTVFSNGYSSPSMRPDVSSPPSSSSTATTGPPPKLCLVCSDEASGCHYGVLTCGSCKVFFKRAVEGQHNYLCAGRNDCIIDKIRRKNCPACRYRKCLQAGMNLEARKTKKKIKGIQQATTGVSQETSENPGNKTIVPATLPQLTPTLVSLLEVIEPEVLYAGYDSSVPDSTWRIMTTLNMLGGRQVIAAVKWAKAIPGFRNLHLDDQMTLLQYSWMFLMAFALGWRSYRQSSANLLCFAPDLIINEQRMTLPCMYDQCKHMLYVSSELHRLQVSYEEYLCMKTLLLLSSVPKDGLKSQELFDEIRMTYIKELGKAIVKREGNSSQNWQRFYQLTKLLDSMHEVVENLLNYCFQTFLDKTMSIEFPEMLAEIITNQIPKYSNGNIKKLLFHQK
Sequence of Estrogen receptor (Homo sapiens) (P03372 whole entry, looked up): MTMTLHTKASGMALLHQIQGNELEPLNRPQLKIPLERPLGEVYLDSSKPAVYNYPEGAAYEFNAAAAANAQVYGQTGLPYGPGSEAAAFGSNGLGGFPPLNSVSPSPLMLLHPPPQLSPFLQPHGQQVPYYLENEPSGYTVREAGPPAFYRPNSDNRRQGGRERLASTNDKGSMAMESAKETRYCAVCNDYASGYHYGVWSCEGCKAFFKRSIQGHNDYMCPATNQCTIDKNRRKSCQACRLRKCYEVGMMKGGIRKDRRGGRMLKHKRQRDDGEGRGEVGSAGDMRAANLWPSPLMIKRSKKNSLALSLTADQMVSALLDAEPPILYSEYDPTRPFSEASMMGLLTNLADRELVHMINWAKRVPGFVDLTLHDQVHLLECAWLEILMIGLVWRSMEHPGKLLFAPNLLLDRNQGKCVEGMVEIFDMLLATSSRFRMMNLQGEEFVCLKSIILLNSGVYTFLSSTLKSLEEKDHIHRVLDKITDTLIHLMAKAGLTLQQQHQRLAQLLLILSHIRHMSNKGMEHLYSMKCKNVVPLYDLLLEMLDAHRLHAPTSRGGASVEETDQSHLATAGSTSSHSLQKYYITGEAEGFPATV
Sequence of Androgen receptor (Homo sapiens) (P10275 whole entry, looked up): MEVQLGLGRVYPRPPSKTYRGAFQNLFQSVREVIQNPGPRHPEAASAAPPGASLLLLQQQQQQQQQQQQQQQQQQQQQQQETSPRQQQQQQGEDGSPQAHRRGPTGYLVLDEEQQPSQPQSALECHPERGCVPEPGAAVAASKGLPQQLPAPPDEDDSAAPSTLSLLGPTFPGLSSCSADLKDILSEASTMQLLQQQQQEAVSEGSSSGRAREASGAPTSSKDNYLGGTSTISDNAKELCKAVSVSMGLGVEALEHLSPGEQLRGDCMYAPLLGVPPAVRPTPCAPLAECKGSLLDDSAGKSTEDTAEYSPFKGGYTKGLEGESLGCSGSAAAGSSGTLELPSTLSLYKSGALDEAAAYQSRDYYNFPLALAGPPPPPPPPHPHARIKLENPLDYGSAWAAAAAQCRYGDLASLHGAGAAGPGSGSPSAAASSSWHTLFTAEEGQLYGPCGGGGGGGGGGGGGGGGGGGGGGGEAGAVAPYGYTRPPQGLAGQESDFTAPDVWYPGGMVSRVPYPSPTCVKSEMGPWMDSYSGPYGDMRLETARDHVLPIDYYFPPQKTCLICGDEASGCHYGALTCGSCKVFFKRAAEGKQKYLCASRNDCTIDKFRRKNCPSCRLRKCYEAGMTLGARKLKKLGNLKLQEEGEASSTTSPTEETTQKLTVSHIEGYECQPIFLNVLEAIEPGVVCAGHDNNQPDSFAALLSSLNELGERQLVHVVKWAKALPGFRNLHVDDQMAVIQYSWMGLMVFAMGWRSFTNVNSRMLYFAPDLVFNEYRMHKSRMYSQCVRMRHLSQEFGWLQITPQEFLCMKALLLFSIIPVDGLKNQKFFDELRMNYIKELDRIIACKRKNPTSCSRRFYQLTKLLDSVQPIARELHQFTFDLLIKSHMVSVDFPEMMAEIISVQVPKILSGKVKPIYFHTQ
Sequence of Ubiquitin carboxyl-terminal hydrolase 1 (Homo sapiens) (O94782 whole entry, looked up): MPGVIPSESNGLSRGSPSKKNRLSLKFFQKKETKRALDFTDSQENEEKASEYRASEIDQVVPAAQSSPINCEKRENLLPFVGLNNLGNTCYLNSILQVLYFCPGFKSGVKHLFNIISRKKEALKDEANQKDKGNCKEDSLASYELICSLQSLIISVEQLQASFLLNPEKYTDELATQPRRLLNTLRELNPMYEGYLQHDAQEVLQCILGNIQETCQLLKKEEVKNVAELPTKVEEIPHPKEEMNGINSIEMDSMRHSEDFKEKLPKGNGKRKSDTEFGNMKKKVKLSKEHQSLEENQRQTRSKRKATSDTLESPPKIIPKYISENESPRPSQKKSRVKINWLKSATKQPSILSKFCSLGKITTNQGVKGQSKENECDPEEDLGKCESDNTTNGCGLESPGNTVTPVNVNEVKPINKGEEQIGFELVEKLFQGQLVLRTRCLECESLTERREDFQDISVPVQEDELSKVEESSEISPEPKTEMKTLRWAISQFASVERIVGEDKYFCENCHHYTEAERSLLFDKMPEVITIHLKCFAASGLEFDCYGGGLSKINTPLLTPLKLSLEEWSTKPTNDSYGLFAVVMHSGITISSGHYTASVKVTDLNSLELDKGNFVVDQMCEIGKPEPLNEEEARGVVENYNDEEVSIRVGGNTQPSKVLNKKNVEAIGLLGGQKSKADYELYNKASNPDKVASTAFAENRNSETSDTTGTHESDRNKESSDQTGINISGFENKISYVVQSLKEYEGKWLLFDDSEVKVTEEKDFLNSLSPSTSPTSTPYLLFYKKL

Regarding `NC(=O)c1ccc(-c2nc(-c3ccc4c(c3)OCO4)c(-c3ccccn3)[nH]2)cc1`, the molecule was classed as inactive in [1].
Regarding `CC(C)(C)NCC(O)c1ccc(O)c(CO)c1` (stereo not given), the molecule was classed as inactive in assay [2] and in assay [4]. The Potency result in [3] was “inactive”.
Regarding `Cc1[nH]c(=O)c(C#N)cc1-c1ccncc1`, the outcome in assay [2], in assay [4] and in [1] was inactive. For the same molecule, the Potency result in assay [3] was “inactive”.
In the case of `OC(CN1CCC(Cc2ccc(F)cc2)CC1)c1ccc(Cl)cc1` (stereo not given), the Potency entry in assay [5] and in assay [3] was “inactive” throughout. In assay [4], the call was inactive.
As for `NNCCc1ccccc1`, the molecule was called inactive in assay [2] and in [4]. Also, the Potency result in assay [3] was “inactive”.
Take `CC(c1cc2ccccc2s1)N(O)C(N)=O` (stereo not given): the Potency entry in assay [5] is “inactive”.
As to `C1COC(NC(C2CC2)C2CC2)=N1`, the result in assay [2], in assay [4] and in [1] was inactive. Further, in assay [3], the Potency entry was “inactive”.
For the molecule `CCOC(=O)C1=C[C@@]2(CC)CCCN3CCc4c(n1c1ccccc41)[C@H]32`, in [5], the Potency result was “inactive”. Also, the molecule was called inactive in [1].
Turning to `CCCC(CCC)C(=O)O`, the result in assay [2], in [4] and in [7] was inactive. The Potency entry in assay [3] and in assay [6] was “inactive” throughout. For the same molecule, the activation in [8] was 0.686% and -7.28% and -7.7%.
As for `CC(C)(Sc1ccc(CCN(CCCCC2CCCCC2)C(=O)NC2CCCCC2)cc1)C(=O)O`, the outcome in assay [2], in [4], in assay [1] and in [10] was inactive. Also, in [3], the Potency result is “inactive”. In assay [6], the Potency is 15.8 µM [inhibitor] (active). Besides, in assay [9], the activation is -10.8%.
On to `O=C1CCC(N2C(=O)c3ccccc3C2=O)C(=O)N1` (stereo not given), for which the result in [2] and in assay [4] was inactive. In addition, the Potency result in assay [3] was “inactive”. In [8], the activation was -2.05%.
As for `Cc1ccc2c(c1)C(=O)[C@@]1(O)CCN(c3ccccc3)C1=N2`, in assay [1], the molecule was called inactive.
Turning to `Clc1cccc(Cl)c1NC1=NCCN1`, the outcome in assay [2], in assay [4] and in [1] was inactive. Moreover, the Potency entry in assay [3] was “inactive”.
`NC(N)=NC(=O)c1nc(Cl)c(N)nc1N`: the molecule was called inactive in assay [2], in [4], in assay [1] and in assay [7]. In assay [3], the Potency result was “inactive”. In addition, in assay [8], the activation is 0.0438%.
In the case of `CC(C)C[C@H](NC(=O)[C@@H](O)[C@H](N)Cc1ccccc1)C(=O)O`, the call in [2], in assay [4] and in [1] was inactive.
Regarding `N=c1nc(N2CCCCC2)cc(N)n1O`, the call in assay [2], in assay [4] and in [1] was inactive. Moreover, the Potency result in assay [3] was “inactive”.
On to `Nc1nc2ccc(OC(F)(F)F)cc2s1`, for which the outcome in assay [2], in assay [4] and in [1] was inactive. In assay [3], the Potency result was “inactive”.
For the molecule `Cn1cnc([N+](=O)[O-])c1Sc1ncnc2nc[nH]c12`, the call in [2], in assay [4] and in assay [7] was inactive. Further, the Potency entry in assay [3] and in assay [6] was “inactive” in each case. The activation in [8] was -7.04% and 6.25%.
Regarding `Cc1cc2c(C(C)C)c(O)c(O)c(C=O)c2c(O)c1-c1c(C)cc2c(C(C)C)c(O)c(O)c(C=O)c2c1O`, the call in [1] was inactive.
Regarding `CCOC(=O)N1CCC(=C2c3ccc(Cl)cc3CCc3cccnc32)CC1`, the molecule was classed as inactive in assay [2], in assay [4] and in assay [1]. For the same molecule, the Potency entry in assay [3] was “inactive”.
Consider `O=NN(CCCl)C(=O)NCCCl`, for which the molecule was classed as inactive in [2], in assay [4], in assay [7] and in [10]. The Potency entry in assay [3] is “inactive”. Moreover, the activation in assay [9] is 15.8%; in [8], 14.4%.
For `CCN(c1ccccc1)c1cc(NC)[n+](C)c(C)n1`, the molecule was classed as inactive in [1].
In the case of `CC(=O)Oc1ccccc1C(=O)O`, the molecule was classed as inactive in assay [2], in assay [4], in [7] and in [10]. Also, the Potency entry in [3] and in [6] was “inactive” in each case. Also, the activation in assay [9] was -3.22% and 7.95%; in assay [8] it was 0.393% and 3.49%.
For the molecule `NC[C@H](O)c1ccc(O)c(O)c1`, the molecule was classed as inactive in assay [2] and in assay [4]. In addition, the Potency entry in assay [3] is “inactive”. In addition, the activation in assay [8] was -3.45%.
Take `O=C1CCc2cc(OCCCCc3nnnn3C3CCCCC3)ccc2N1`: the call in assay [2], in [4] and in assay [1] was inactive. In assay [3], the Potency result is “inactive”.
On to `O=c1[nH]cnc2[nH]ncc12`, for which the molecule was called inactive in assay [2], in assay [4] and in assay [7]. Moreover, the Potency result in assay [3] and in [6] was “inactive” throughout. In addition, the activation in [8] was 1.38%.
Consider `CCc1ccc(CCOc2ccc(CC3SC(=O)NC3=O)cc2)nc1` (stereo not given), for which the Potency entry in assay [5] was “inactive”.
For `Nc1ncnc2nc(-c3ccc(N4CCOCC4)nc3)cc(-c3cccc(Br)c3)c12`, the molecule was classed as inactive in assay [2] and in assay [4]. In addition, the Potency result in [3] is “inactive”.
